Results taken from PubChem BioAssay (NCATS).
Records with an inconclusive call do not appear. The source made the active and inactive calls. The call rests on the fitted dose curve; in most records, active means well fitted curve in the direction sought with a large enough effect; inconclusive means small, poorly fitted or top-dose-only effect, or another doubt; inactive means no such curve, though single readings can be large; an effect the other way counts as inactive or inconclusive.

Columns and labels:
[1] = tested on: Zika virus NS2B-NS3 protease (linked construct); test: Primary screen NINDS Rhodamine qHTS for Zika virus inhibitors (AID 1347160); further: nearly all actives have a fitted effect of over 55% in size; further: potency means the concentration at half of the fitted maximal effect; on activity change, negative = inhibition: on the % scale 0 is the no-effect control and ±100 the full control effect
Method in brief: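 Aprotinin served as in-plate control. Conditions: 25 nM linked NS2B-NS3, pH 8.0 Tris buffer, titrated compounds, 15 min preincubation and 15 min reaction with 1.5 microM Rhod110 substrate at room temperature.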

[2] = OV-KATE Cancer Cell Toxicity qHTS against the NCATS CANVASS Library (AID 1347345); further: on the % scale 0 is the no-effect control and ±100 the full control effect
Method in brief: (§1)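 Per well, 1000 cells; exposure 72 h with compound at 11 final concentrations; readout CellTiter-Glo luminescence.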

[3] = A2780 Cisplatin Sensitive Ovarian Cancer Cell Toxicity qHTS against the NCATS CANVASS Library (AID 1347353); further: nearly all actives have a fitted effect of over 60% in size; further: potency means the concentration at half of the fitted maximal effect
Method in brief: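 Quantitative HTS format: eleven compound concentrations applied to pre-seeded cells, 72 h incubation at 37 °C, then ATP detection by luminescence.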

[4] = UWB1.289-WTBRCA1 Cancer Cell Toxicity qHTS against the NCATS CANVASS Library (AID 1347354); further: potency means the concentration at half of the fitted maximal effect
Method in brief: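 Using an ATP-based luminescent reagent after three days of treatment, toxicity is scored across an eleven-concentration range in wells holding 1000 cells each.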

[5] = HPAF-II 12hr Apoptosis Induction qHTS against the NCATS CANVASS Library (AID 1347358); further: 0% is about no effect
Method in brief: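 Twelve-hour compound exposure of HPAF-II cells in DMEM with 10% FBS, then luminescent Caspase-Glo 3/7 detection after 15 min at room temperature; doxorubicin control.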

[6] = HEK293 12hr Apoptosis Induction qHTS against the NCATS CANVASS Library (AID 1347361); further: 0% is about no effect
Method in brief: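 500 HEK293 cells/well; cpds pin-transferred, 11-pt conc series; 12 h, 37 degrees C/5% CO2; Caspase-Glo 3/7 added, 15 min RT dark; luminescence.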

[7] = KB-8-5-11 Cancer Cell Toxicity qHTS against the NCATS CANVASS Library (AID 1347364); further: nearly all actives have a fitted effect of over 75% in size; further: potency means the concentration at half of the fitted maximal effect
Method in brief: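 Luminescent ATP signal (CellTiter-Glo, 10 min at room temperature) measured cell survival of KB-8-5-11 after 72 hr compound treatment. For confirmation, the cells were also grown with 1uM tariquidar.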

[8] = SDT Cancer Cell Toxicity qHTS against the NCATS CANVASS Library (AID 1347365); further: nearly all actives have a fitted effect of over 60% in size; further: potency means the concentration at half of the fitted maximal effect
Method in brief: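 Canine SDT glioma cell toxicity was scored by ATP-dependent luminescence after a 72 hr incubation with an 11-point compound series.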

[9] = qHTS for Antimalaria activity screened against the NCATS CANVASS Library (AID 1347380); further: nearly all actives have a fitted effect of over 40% in size; further: potency means the concentration at half of the fitted maximal effect;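 on activity change, negative = inhibition: Plasmodium falciparum strain Dd2 asexual parasites grown in red blood cells; series mostly up to about 29 µM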
Method in brief: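 Measures proliferation or cytotoxicity against Dd2 blood stages in 72 h cultures, 11-point qHTS dosing, with SYBR Green fluorescence as read-out; dihydroartemisinin titration served as control.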

[10] = qHTS for activators of Nrf2/ARE signaling pathway screened against the NCATS CANVASS Library (AID 1347391); further: nearly all actives have a fitted effect of over 60% in size; further: potency means the concentration at half of the fitted maximal effect; on activation: 0% is about no effect
Method in brief: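 Activation of Nrf2/ARE was scored in ARE-bla HepG2 cells after 16 h compound exposure using CCF4 beta-lactamase fluorescence ratio readings.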

[11] = qHTS for inhibitors of Wild type Zika virus screened against the NCATS CANVASS Library (AID 1347396);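 further: ATP luminescence of surviving cells so rescue from viral cell killing; series mostly up to about 46 µM; on the % scale 0 is the no-effect control and ±100 the full control effect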
Method in brief: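 Vero 766 cells, 1000/well, o/n attach; cpds pin-transferred (11-pt qHTS); WT Zika added; 72 h, 37C, 5% CO2; CellTiter Glo lumi. Uninfected + vehicle = 100% inhibition.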

[12] = Redox Reaction Profiling qHTS: Assay Interference Panel against the NCATS CANVASS Library (AID 1347401);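 further: 100% = activation by 2 µM chloranil control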
Method in brief: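 Quantitative HTS over an 11-point series was run in HEPES pH 7.3 with 50 mM NaCl, 200 uM DTT and 5 uM resazurin. Initial and 15-min resorufin fluorescence readings were taken.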

[13] = HEK293 18hr Apoptosis Induction qHTS against the NCATS CANVASS Library (AID 1347357); further: 0% is about no effect
Method in brief: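 Caspase-3/7 luminescence (DEVD substrate, Caspase-Glo) after 18 h compound exposure of HEK293 cells, 500 cells/well; 11-point series; doxorubicin titration as control.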

[14] = qHTS for Hypoxia signaling pathway (HIF-1) antagonists against the NCATS CANVASS Library (AID 1347374); further: nearly all actives have a fitted effect of over 60% in size; further: potency means the concentration at half of the fitted maximal effect
Method in brief: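 Beta-lactamase reporter under HRE control in ME-180 cells; CoCl2 stimulus (60 uM solution as added), compounds 11-pt qHTS, 17 h 37C. CCF4 dye 2 h RT, 460/530 nm emission. CellTiter-Glo viability in same wells.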

[15] = Viability qHTS for inhibitors of the SERCaMP assay screened against the NCATS CANVASS Library (AID 1347400); further: series mostly up to about 92 µM; on the % scale 0 is the no-effect control and ±100 the full control effect; nearly all actives have a fitted effect of over 70% in size
Method in brief: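 Measures loss of viability in SERCaMP reporter SH-SY5Y cells treated for 48 h with compounds; luminescent ATP detection by CellTiter-Glo.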

[16] = OV-SAHO Cancer Cell Toxicity qHTS against the NCATS CANVASS Library (AID 1347348); further: nearly all actives have a fitted effect of over 55% in size; further: potency means the concentration at half of the fitted maximal effect
Method in brief: as §1

[17] = SW1088 Cancer Cell Toxicity qHTS against the NCATS CANVASS Library (AID 1347350); further: nearly all actives have a fitted effect of over 75% in size; further: potency means the concentration at half of the fitted maximal effect
Method in brief: as §1

[18] = U-118MG Cancer Cell Toxicity qHTS against the NCATS CANVASS Library (AID 1347351); further: series mostly up to about 38 µM; on the % scale 0 is the no-effect control and ±100 the full control effect
Method in brief: as §1

[19] = biological target: Luciferin 4-monooxygenase (Photinus pyralis) (UniProt P08659); test: Firefly luciferase counterscreen qHTS: Assay Interference Panel against the NCATS CANVASS Library (AID 1347363); further: series mostly up to about 57 µM; 0% is about no effect
Method in brief: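 Purified P. pyralis luciferase was added to compounds (11-point series) preincubated 15 min at room temperature with substrate containing 0.013 mM D-luciferin and 0.013 mM ATP; luminescence was read after 5 min.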

[20] = MCF7 Cancer Cell Toxicity qHTS against the NCATS CANVASS Library (AID 1347369)
Method in brief: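 Luminescent ATP signal (CellTiterGlo) served as the cytotoxicity read-out after MCF7 breast cancer cells had been incubated 72 hr at 37C with natural products in an 11-point titration.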

Chain of Luciferin 4-monooxygenase (Photinus pyralis) (P08659 whole entry, looked up): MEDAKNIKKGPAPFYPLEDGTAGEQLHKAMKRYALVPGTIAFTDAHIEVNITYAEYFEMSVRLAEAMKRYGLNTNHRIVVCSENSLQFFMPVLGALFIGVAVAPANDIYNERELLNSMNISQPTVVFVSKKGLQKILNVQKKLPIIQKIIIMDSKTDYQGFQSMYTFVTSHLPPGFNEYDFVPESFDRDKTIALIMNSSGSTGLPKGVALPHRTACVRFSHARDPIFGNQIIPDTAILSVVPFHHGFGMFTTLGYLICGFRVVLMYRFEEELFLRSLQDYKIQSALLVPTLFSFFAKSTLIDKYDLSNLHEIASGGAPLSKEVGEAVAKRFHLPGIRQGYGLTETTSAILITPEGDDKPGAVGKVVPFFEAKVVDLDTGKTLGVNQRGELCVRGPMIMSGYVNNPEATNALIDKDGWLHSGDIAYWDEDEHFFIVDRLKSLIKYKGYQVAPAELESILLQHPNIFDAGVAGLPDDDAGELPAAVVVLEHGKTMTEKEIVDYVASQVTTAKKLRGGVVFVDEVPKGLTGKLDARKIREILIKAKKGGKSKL

O=C1CC2OCC=C3CN4C5CC3C2[C@@H]2N1c1ccccc1[C@]52C[C@@H]4C1=C[C@H]2C3CC4N(CC[C@@]45c4ccccc4N(C1=O)[C@@H]25)C/C3=C/CO (stereo not given in full)
inactive: Potency [1] | Potency [2] | Potency [4] | Potency [5] | outcome [6] | outcome [11] | Potency [12]
active: Potency [3] 7.43 µM | Potency [7] 18.7 µM | Potency [8] 20.9 µM | Potency [9] 2.36 µM | Potency [10] 1.66 µM

COc1ccc2[nH]c3c(c2c1)CCN1C[C@H]2C[C@@H](OC(=O)c4cc(OC)c(OC)c(OC)c4)[C@H](OC)[C@@H](OC)[C@H]2C[C@H]31
inactive: Potency [1] | Potency [2] | Potency [4] | Potency [13] | Potency [5] | outcome [6] | Potency [14] | Potency [10] | outcome [11] | Potency [15]
active: Potency [8] 0.526 µM | Potency [9] 7.47 µM

COC12OC1(C13OC1(OC)C(=O)c1cc4cc(C)oc(=O)c4c(O)c1C3O)C(O)c1c(cc3cc(C)oc(=O)c3c1O)C2=O (stereo not given)
active: Potency [1] 3.11 µM | Potency [17] 18.8 µM | Potency [14] 14.9 µM
inactive: Potency [2] | Potency [16] | Potency [18] | Potency [3] | Potency [4] | Potency [5] | outcome [6] | Potency [19] | Potency [7] | Potency [8] | Potency [20] | Potency [10] | Potency [15]

CC(C)=CC[C@H]1C[C@@]2(CC=C(C)C)C(=O)[C@](CC=C(C)C)(C(=O)C(C(=O)c3ccccc3)=C2O)C1(C)C
inactive: Potency [13] | Potency [5] | Potency [19] | Potency [20] | Potency [10] | outcome [11] | Potency [15]
active: Potency [1] 4.4 µM | Potency [16] 14.9 µM | Potency [17] 4.21 µM | Potency [3] 14.8 µM | Potency [4] 11.8 µM | Potency [7] 20.9 µM | Potency [14] 5.94 µM

C[C@H]1C=C[C@H]2CCCC[C@@H]2[C@H]1C(=O)[C@H]1CC2=C(C(=O)O)CCN2C1=O
inactive: Potency [2] | Potency [18] | Potency [4] | Potency [13] | outcome [6] | Potency [19] | Potency [7] | Potency [8] | Potency [20] | Potency [14] | Potency [9] | outcome [11] | Potency [12]
active: Potency [1] 11 µM | Potency [17] 16.8 µM | Potency [10] 16.6 µM

COc1cc(C2OCC3C(c4ccc(O)c(OC)c4)OCC23)ccc1O (stereo not given)
active: Potency [10] 0.305 µM
inactive: Potency [1] | activity change, negative = cytotoxicity [2] -0.541% [at 7.64 µM] | activity change, negative = cytotoxicity [16] -15.1% [at 7.64 µM] | outcome [17] inactive [at 7.64 µM] | activity change, negative = cytotoxicity [18] -4.99% [at 7.64 µM] | outcome [3] inactive [at 9.19 µM] | outcome [4] inactive [at 7.64 µM] | caspase activation [5] 6.04% [at 9.19 µM] | activity change, negative = inhibition [19] 1.7% [at 11.5 µM] | outcome [7] inactive [at 9.19 µM] | activity change, negative = cytotoxicity [8] 2.04% [at 9.19 µM] | activity change, negative = antiviral [11] -5.5% [at 9.14 µM] | activity change, negative = cytotoxicity [15] -10.2% [at 18.4 µM] | activation (redox signal) [12] -17.9% [at 11.4 µM]
